Measurements from PubChem BioAssay (NCATS).
Inconclusive results are not listed. Active and inactive are the calls of the source. Unless noted, the call rests on the fitted dose curve; in most records, active means well fitted curve in the direction sought with a large enough effect; inconclusive means small, poorly fitted or top-dose-only effect, or another doubt; inactive means no such curve, though single readings can be large; an effect the other way counts as inactive or inconclusive. Where a SMILES comes first, the peptide text is derived from it.

Key:
[1] = target: Cytochrome P450 1A2 (Homo sapiens) (UniProt P05177); assay: p450-cyp1a2 (AID 410; calls by dose curve; further: potency means the concentration at half of the fitted maximal effect)
Cytochrome P450 1A2 (Homo sapiens), sequence (P05177 whole entry, looked up): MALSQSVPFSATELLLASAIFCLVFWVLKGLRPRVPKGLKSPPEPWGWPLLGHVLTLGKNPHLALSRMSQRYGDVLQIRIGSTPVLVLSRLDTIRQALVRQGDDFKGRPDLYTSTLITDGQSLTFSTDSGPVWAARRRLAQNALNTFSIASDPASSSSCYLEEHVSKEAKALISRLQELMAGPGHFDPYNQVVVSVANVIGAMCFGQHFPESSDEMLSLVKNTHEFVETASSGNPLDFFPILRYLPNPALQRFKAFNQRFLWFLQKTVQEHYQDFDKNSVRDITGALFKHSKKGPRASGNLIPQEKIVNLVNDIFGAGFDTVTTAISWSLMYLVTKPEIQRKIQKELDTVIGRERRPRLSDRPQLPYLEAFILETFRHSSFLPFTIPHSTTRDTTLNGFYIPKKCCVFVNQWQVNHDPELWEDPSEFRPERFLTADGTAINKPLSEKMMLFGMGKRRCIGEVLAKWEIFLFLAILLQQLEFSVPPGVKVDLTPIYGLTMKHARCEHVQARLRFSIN
In short: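 Read-out is luminescence from luciferin produced by CYP1A2 demethylation of Luciferin-ME (100uM, at Km). Detection reagent stopped the 60 min NADPH-dependent reaction; signals were normalized to 57 uM furafylline.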

[2] = target: Glucocorticoid receptor (Homo sapiens) (UniProt P04150); assay: GR-GFP Redistribution (AID 450;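 active means compounds whose dose series gives a full or clear partial fitted curve of increased nuclear translocation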; further: potency means the concentration at half of the fitted maximal effect)
Glucocorticoid receptor (Homo sapiens), sequence (P04150 whole entry, looked up, the tested form may be a part): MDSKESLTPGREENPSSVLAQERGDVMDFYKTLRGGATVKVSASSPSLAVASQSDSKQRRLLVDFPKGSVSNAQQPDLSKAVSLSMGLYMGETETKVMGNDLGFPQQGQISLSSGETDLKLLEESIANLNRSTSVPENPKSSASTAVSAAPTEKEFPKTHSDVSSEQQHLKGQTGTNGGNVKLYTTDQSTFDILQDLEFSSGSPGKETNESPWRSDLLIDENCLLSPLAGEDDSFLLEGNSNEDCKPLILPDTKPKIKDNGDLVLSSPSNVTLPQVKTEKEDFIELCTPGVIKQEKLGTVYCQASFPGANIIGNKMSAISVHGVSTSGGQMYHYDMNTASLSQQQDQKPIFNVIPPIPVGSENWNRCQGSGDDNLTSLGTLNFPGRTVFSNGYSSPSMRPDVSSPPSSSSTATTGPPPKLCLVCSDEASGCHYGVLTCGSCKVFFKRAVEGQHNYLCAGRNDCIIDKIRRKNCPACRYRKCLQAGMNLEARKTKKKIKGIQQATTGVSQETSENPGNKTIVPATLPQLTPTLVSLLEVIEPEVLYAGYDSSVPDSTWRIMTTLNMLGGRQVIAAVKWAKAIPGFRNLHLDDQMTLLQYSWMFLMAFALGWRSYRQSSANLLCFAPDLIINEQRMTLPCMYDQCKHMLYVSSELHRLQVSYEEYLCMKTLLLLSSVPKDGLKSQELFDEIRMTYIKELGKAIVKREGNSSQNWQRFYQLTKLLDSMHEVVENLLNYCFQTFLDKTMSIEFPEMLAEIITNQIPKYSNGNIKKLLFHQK

[3] = target: Glucocorticoid receptor (Homo sapiens) (UniProt P04150); assay: GR-EFC Redistribution (AID 451; calls by dose curve; further: potency means the concentration at half of the fitted maximal effect); conditions: CHO-K1 GR-EFC translocation, beta-gal luminescence, 2 h
In short: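 Translocation of GR-ED fusion to nuclear EA restores b-gal, read by luminescence after 1 h room-temperature detection. Engineered CHO-K1 biosensor cells, 1,000/well, exposed 2 h at 37 C to titrations up to 46 uM final.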

[4] = target: 3',5'-cyclic-AMP phosphodiesterase 4B (Homo sapiens) (UniProt Q07343); assay: qHTS Assay for Inhibitors of PDE-IV (AID 607; active means well fitted activation curve with a large enough effect in the main read-out, with a control signal flat, not every such curve was filed as active)
3',5'-cyclic-AMP phosphodiesterase 4B (Homo sapiens), sequence (Q07343 whole entry, looked up): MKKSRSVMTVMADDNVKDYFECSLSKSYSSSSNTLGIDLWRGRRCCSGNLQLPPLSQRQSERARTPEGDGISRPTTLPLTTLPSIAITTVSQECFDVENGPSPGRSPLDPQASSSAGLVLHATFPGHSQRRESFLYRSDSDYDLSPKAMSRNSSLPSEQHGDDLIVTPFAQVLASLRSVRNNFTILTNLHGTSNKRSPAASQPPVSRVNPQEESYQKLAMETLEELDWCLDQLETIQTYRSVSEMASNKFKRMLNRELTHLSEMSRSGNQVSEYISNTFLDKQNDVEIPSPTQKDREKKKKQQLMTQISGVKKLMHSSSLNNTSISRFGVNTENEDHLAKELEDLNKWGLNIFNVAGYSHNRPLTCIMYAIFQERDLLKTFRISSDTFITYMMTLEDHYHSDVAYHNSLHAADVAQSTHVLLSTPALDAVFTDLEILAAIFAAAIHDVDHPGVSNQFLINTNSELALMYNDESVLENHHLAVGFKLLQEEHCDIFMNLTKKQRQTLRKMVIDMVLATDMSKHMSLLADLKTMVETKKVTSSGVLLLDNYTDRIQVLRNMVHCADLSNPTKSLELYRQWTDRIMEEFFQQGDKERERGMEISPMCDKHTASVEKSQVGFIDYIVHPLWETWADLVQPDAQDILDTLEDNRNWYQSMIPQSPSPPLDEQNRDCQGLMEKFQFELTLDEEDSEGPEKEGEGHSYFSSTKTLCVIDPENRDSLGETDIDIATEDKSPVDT
In short: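 Live HEK293 cells with a modified cyclic nucleotide-gated (CNG) channel report intracellular cAMP via membrane-potential dye fluorescence (ex 535/em 590 nm). Endogenous PDE-IV was targeted. Compounds were tested at up to 22.9 uM final; RO 20-1724 100 uM served as control.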

[5] = target: Cytochrome P450 2C9 (Homo sapiens) (UniProt P11712); assay: qHTS Assay for Inhibitors and Substrates of Cytochrome P450 2C9 (AID 883); further: nearly all actives have a fitted effect of over 60% in size; further: potency means the concentration at half of the fitted maximal effect
Cytochrome P450 2C9 (Homo sapiens), sequence (P11712 whole entry, looked up): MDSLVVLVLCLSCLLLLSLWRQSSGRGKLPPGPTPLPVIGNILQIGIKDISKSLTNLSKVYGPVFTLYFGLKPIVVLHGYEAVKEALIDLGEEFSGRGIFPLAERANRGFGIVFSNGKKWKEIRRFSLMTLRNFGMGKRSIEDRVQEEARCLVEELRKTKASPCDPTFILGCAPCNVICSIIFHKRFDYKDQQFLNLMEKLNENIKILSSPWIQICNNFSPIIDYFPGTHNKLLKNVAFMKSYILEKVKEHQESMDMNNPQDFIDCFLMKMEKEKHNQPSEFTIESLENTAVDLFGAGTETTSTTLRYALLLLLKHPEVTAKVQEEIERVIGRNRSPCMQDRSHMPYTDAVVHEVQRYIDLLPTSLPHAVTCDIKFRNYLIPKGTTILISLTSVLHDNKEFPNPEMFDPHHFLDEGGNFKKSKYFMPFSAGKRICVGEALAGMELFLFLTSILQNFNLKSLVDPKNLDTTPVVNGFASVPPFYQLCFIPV
In short: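 Inhibition of CYP2C9 is scored as loss of luminescence, with 57uM sulphaphenazole defining 100% inhibition. Substrate Luciferin-H is used at 100uM, equal to its KM; enzyme at 10nM in 25mM KPO4, 60 min at 37C with NADPH regeneration.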

[6] = target: Cytochrome P450 3A4 (Homo sapiens) (UniProt P08684); assay: qHTS Assay for Inhibitors and Substrates of Cytochrome P450 3A4 (AID 884); further: nearly all actives have a fitted effect of over 50% in size; further: potency means the concentration at half of the fitted maximal effect
Cytochrome P450 3A4 (Homo sapiens), sequence (P08684 whole entry, looked up): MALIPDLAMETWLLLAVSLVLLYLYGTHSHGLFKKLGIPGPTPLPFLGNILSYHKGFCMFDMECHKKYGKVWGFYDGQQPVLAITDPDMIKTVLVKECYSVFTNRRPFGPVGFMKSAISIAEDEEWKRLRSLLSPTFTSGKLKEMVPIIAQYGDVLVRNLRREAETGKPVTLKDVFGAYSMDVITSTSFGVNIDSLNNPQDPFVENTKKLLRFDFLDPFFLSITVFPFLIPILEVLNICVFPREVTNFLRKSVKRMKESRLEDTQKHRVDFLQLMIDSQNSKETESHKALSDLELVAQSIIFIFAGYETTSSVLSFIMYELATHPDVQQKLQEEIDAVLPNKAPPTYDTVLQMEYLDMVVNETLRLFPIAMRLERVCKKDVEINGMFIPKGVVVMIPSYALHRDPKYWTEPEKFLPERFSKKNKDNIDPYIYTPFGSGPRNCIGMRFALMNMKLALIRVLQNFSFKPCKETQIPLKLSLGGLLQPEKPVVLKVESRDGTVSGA
In short: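 Luminescent readout of luciferin produced by CYP3A4 (20 nM) dealkylation of Luciferin-PPXE, 25 uM (its KM). NADPH-driven reaction ran 60 min at RT after 10 min compound preincubation; data scaled to 57 uM ketoconazole as 100% inhibition.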

[7] = target: Cytochrome P450 3A4 (Homo sapiens) (UniProt P08684); assay: qHTS Assay for Activators of Cytochrome P450 3A4 (AID 885); further: nearly all actives have a fitted effect of over 65% in size
In short: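 Using 20nM recombinant human CYP3A4 in potassium phosphate (200mM), substrate Luciferin-PPXE at 25uM, luminescent luciferin detection followed a 60-min RT NADPH reaction; data scaled to 57 uM ketoconazole.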

[8] = target: Cytochrome P450 2C19 (Homo sapiens) (UniProt P33261); assay: qHTS Assay for Inhibitors and Substrates of Cytochrome P450 2C19 (AID 899); further: nearly all actives have a fitted effect of over 60% in size; further: potency means the concentration at half of the fitted maximal effect
Cytochrome P450 2C19 (Homo sapiens), sequence (P33261 whole entry, looked up): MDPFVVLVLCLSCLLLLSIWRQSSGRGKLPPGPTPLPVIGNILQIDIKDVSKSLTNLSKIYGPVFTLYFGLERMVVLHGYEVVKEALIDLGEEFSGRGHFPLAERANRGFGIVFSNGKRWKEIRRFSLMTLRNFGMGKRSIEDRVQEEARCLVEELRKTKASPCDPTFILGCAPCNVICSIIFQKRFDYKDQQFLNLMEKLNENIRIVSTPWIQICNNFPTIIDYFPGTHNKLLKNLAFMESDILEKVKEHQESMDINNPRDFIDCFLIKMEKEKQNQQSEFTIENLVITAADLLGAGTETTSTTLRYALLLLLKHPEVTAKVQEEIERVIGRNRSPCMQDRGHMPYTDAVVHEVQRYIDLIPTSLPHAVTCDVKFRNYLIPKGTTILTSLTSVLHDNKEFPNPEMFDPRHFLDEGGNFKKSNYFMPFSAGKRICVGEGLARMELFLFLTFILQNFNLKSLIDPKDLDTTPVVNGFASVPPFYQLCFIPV
In short: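 5nM enzyme + 10uM Luciferin-H EGE (=KM), 50mM KPO4; cpd pin-transferred, 10 min 37C; NADPH regen, 60 min 37C; stopped w/ luciferin detection reagent, 20 min; luminescence. Normalized to 57uM ketoconazole (AC100).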

[9] = target: DNA dC->dU-editing enzyme APOBEC-3G (Homo sapiens) (UniProt Q9HC16); assay: qHTS for inhibitors of Vif-A3G interactions: Validation (AID 588379)
DNA dC->dU-editing enzyme APOBEC-3G (Homo sapiens), sequence (Q9HC16 whole entry, looked up): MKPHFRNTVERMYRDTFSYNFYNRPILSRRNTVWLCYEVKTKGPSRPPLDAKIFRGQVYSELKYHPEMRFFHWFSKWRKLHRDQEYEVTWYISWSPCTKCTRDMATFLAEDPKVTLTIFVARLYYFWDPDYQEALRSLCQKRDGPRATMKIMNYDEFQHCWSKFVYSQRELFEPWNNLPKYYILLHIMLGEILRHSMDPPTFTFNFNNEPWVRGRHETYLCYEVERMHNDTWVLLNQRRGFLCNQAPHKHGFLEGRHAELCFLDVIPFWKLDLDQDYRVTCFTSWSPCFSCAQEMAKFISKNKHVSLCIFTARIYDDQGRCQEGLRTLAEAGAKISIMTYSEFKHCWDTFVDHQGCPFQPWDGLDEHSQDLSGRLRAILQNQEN
In short: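 Yellow fluorescence (Ex 488, Em 500-530) of Vif-coexpressing HeLa A3G-eYFP cells, scanned by Acumen cytometer, reports blocked A3G degradation. Cells plated at 700/well overnight at 37 deg C before compound addition, then a further overnight compound incubation at 37 deg C.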

[10] = target: Cytochrome P450 2D6 (Homo sapiens) (UniProt P10635); assay: qHTS Assay for Inhibitors and Substrates of Cytochrome P450 2D6 (AID 891); further: nearly all actives have a fitted effect of over 60% in size; further: potency means the concentration at half of the fitted maximal effect
Cytochrome P450 2D6 (Homo sapiens), sequence (P10635 whole entry, looked up): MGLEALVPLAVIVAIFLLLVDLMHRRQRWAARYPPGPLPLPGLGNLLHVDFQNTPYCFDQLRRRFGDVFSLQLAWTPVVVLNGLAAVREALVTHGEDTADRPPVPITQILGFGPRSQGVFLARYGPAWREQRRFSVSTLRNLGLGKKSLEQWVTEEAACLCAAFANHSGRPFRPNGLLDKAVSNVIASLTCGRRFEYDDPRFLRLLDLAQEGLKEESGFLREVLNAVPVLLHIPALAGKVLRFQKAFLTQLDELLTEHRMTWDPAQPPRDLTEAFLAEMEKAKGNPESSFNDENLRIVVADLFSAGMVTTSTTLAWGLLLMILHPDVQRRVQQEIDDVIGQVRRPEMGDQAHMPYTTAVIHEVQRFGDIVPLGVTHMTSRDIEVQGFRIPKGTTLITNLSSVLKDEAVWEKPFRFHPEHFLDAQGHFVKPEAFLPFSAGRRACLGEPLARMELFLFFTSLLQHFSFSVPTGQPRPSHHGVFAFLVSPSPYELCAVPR
In short: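 Luminescent read-out of luciferin formed by 5 nM human CYP2D6 demethylating 30 uM Luciferin-ME EGE (Km level) over 60 min at room temperature after NADPH regeneration addition. Data normalized to full inhibition by 1.43 uM quinidine.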

[11] = target: Mitogen-activated protein kinase 10 (Mus musculus) (UniProt Q61831); assay: JNK3 AlphaScreen Assay (AID 530; active means well fitted curve in either direction with a large enough effect, not every such curve was filed as active;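 further: kinase came from lysate of stimulated human HepG2 cells; signal reports phosphorylation of biotinylated GST-cJun 1-79 at Ser73 with 10 µM ATP; series mostly up to about 57 µM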)
In short: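 Kinase buffer: 20 mM Tris-HCl pH 7.6, 10 mM MgCl2, 1 mM DTT, 0.1 mM Na3VO4, 0.01% Tween-20; ATP 10 uM. Substrate biotin-GST-cJun(1-79), enzyme from activated HepG2 lysates. Detection by Ser73 phospho-antibody AlphaScreen.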

Measured: Potency

COc1cccc(-c2oc3ccccc3c(=O)c2O)c1
inactive: [2] > 46 µM | [3] > 46 µM | [4] | [7] | [9]
active: [1] 0.2 µM | [5] 12.6 µM | [6] 12.6 µM | [8] 6.31 µM

COc1ccc2oc(-c3ccc(O)cc3)cc(=O)c2c1
inactive: [2] > 46 µM | [3] > 46 µM | [4] | [7] | [9]
active: [1] 0.316 µM | [5] 2.51 µM | [6] 3.98 µM | [10] 25.1 µM

Cc1c(-c2ccccc2)oc2cc(O)ccc2c1=O
inactive: [2] > 46 µM | [3] > 46 µM | [7] | [10] | [9]
active: [1] 0.251 µM | [5] 2.51 µM | [6] 15.8 µM | [8] 0.126 µM

COc1ccc(-c2coc3ccc(O[C@@H]4O[C@@H](COC(C)=O)[C@@H](OC(C)=O)[C@@H](OC(C)=O)[C@H]4OC(C)=O)cc3c2=O)cc1
inactive: [1] | [2] > 46 µM | [3] > 46 µM | [11] | [4] | [10] | [8]

COc1ccc(-c2oc3cc(OC)c(OC(C)=O)c(OC)c3c(=O)c2OC)cc1OC(C)=O
inactive: [2] > 46 µM | [3] > 46 µM | [7] | [10] | [8] | [9]
active: [1] 12.6 µM | [6] 5.01 µM

O=c1cc(-c2ccc(O)c(O)c2)oc2cccc(O)c12
active: [1] 0.158 µM | [5] 7.94 µM | [6] 15.8 µM
inactive: [2] > 46 µM | [3] > 46 µM | [4] | [7] | [10] | [9]

C=C1CC[C@@H](O)C/C1=C/C=C1\CCC[C@]2(C)[C@@H]1CC[C@H]2[C@@H](C)CCCC(C)C
inactive: [1] | [2] > 46 µM | [3] > 46 µM | [11] | [4] | [5] | [10] | [8]

O=c1cc(-c2ccccc2O)oc2c(O)c(O)ccc12
active: [1] 2.51 µM | [5] 1.26 µM | [10] 15.8 µM
inactive: [2] > 46 µM | [3] > 46 µM | [4] | [7] | [9]

C=C(CO)[C@H]1Cc2c(ccc3c(=O)c4c(oc23)COc2cc(OC)c(OC)cc2-4)O1
inactive: [1] | [2] > 46 µM | [3] > 46 µM | [4] | [5] | [10] | [8]

N[C@@H](Cc1c[nH]c2ccccc12)C(=O)NCC(=O)O (H-Trp-Gly-OH)
inactive: [1] | [2] > 46 µM | [3] > 46 µM | [11] | [4] | [5] | [10] | [8]

CC1(C)[C@@H](O)CC[C@@]2(C)[C@H]1CC[C@]1(C)[C@H]2C(=O)C=C2[C@@H]3C[C@@](C)(C(=O)O)CC[C@]3(C)CC[C@@]21C
inactive: [1] | [2] > 46 µM | [3] > 46 µM | [11] | [4] | [5] | [10] | [8]

Cc1ccc(C(=O)[C@@H]2[C@@H]3[C@@H](C(=O)[C@@H]4OC[C@H]3O4)[C@@H]3C=Cc4ccccc4N23)cc1
inactive: [2] > 46 µM | [3] > 46 µM | [4]
active: [1] 15.8 µM | [5] 10 µM | [8] 15.8 µM

Cc1ccc2oc(-c3ccccc3)c(O)c(=O)c2c1
inactive: [2] > 46 µM | [3] > 46 µM | [4] | [5] | [6] | [10] | [8] | [9]
active: [1] 0.398 µM

C=C1CC[C@@H]2O[C@]2(C)CC[C@@H]2[C@H]1CC2(C)C
active: [1] 15.8 µM | [5] 25.1 µM
inactive: [2] > 46 µM | [3] > 46 µM | [11] | [10]

CC(=O)[C@H]1[C@H]2[C@H](C(=O)[C@@H]3OC[C@H]2O3)[C@@H]2c3ccccc3C=CN12
inactive: [2] > 46 µM | [3] > 46 µM | [11] | [4] | [10]
active: [1] 31.6 µM

O=c1c2ccccc2oc2cc(O)c([C@@H]3COC[C@@H](CO)[C@@H](O)[C@@H](O)[C@H]3O)c(O)c12
inactive: [1] | [2] > 46 µM | [3] > 46 µM | [11] | [4] | [5] | [10] | [8]

CC1(C)CCC[C@@]2(C)[C@@H]1CC[C@]1(C)OC(=O)C[C@@H]21
inactive: [1] | [2] > 46 µM | [3] > 46 µM | [11] | [10]
active: [8] 15.8 µM
